Source: PubChem BioAssay (National Center for Advancing Translational Sciences (NCATS))
Pf Dd2 growth – inhibitors of Plasmodium falciparum Dd2 growth; AID 1347417; Potency, µM (top dose mostly 28.9 µM), for the others: top-dose activity, negative = inhibition, most hits filed as inhibitors; 120,000 tested, 4.3% active; P. falciparum Dd2 growth, SYBR Green, 72 h; active = well fitted inhibition curve with a large enough effect;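 also: plate controls were DMSO vehicle for no effect and reference drug for full effect; nearly all actives have a fitted effect of over 65% in size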
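Infected erythrocytes (Dd2, 0.3% parasitemia, 2.5% hematocrit final) are added to compound in RPMI-1640/Albumax II medium, grown 72 h at 37C in low oxygen, then lysed with saponin/Triton-X containing SYBR Green and read by fluorescence.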
Active calls of the source: *; i = inactive; ! = not confirmed by another sample; [ ] = dose if it differs, or a comment. Many of the other results were omitted from the sample, so hits are more common in it than they were. Potency is read from the fitted curve at half-maximal effect.

SMILES | Pf Dd2 growth
Cc1ccc(S(=O)(=O)c2c(Nc3ccccc3)sc(C(=O)c3ccc4c(c3)OCO4)c2N)cc1 | 13µM*
Cc1cccc(CNC(=O)c2c(C)noc2-c2ccc(C(C)(C)C)cc2)c1 | -11%
CC(=O)N1CCC(N2C[C@H](O)C[C@H]2c2nc(-c3cccc(C)c3)no2)CC1 | i
O=C(CCc1conc1-c1cccc(F)c1)NCc1ccccc1Cl | i
Cc1ccc(-c2nnc(Nc3ccc(Cl)cc3)c3ccccc23)cc1S(=O)(=O)NCC1CCCO1 (stereo not drawn) | 33%
C[C@H]1[C@@H]2[C@@H](O)C([C@H](C)C(=O)NCCN3CCOCC3)CC[C@@]2(C)CC[C@@H]1NC(=O)CC(C)(C)C (stereo partly drawn) | -2%
Cc1ccc(Cn2c(C(=O)O)c(CNC3CCCC3)c3ccc(C)cc32)cc1 | i
Cc1cn2nc(C(=O)N3CCC(NC(=O)Cc4ccccc4C)CC3)cc2c(=O)[nH]1 | i
COCCn1ncc(N2CCCC(CC(=O)NCCN3CCCC3)C2)cc1=O (stereo not drawn) | 39%
O=C(CN1C(=O)C2(SCC(=O)N2c2cccc(Cl)c2)c2ccccc21)NCc1ccccc1 (stereo not drawn) | 11µM*
CCC(=O)N1CCC(Cc2ncc(C)n2C(C)C)C1 (stereo not drawn) | -10%
Cc1ccc(C)c(C(=O)Nc2ccc3c(N4CCCC4)ncnc3c2)c1 | 2.5µM*
COC(=O)N1CCC2(C1)C(=NC1CCCCC1)NC(=O)N2c1cccc(OC)c1 (stereo not drawn) | 5%
O=C(c1cccc(OC(F)(F)F)c1)N1CCC2(CC1)CC(O)CCO2 (stereo not drawn) | 21%
CCC(=O)NCC(c1ccc2c(c1)OCO2)N1CCN(c2ccccc2)CC1 (stereo not drawn) | -4%
COc1cccc(/C=C/c2onc(C)c2S(=O)(=O)N2CCC(C(=O)N3CCC(C)CC3)CC2)c1 | -9%
Cc1cc(C(=O)N2CCCC(n3c(C)cnc3C3CC3)C2)n(C)n1 (stereo not drawn) | -16%
O=C(NC1CCCN(c2cc(-c3ccc(F)cc3)[nH]n2)C1)c1ccc(Br)o1 (stereo not drawn) | i
Fc1ccc(-c2nc(Nc3cccc(C(F)(F)F)c3)nc3c2COc2ccccc2-3)cc1 | 10µM*
O=C(Nc1ccc(F)c(F)c1)C1CCN(C(=O)c2ncn3c2COC(c2ccccc2)C3)CC1 (stereo not drawn) | -16%
Cc1ccc(CN2CCC(CNC(=O)NC(C)C)C2)cc1C (stereo not drawn) | 8.9µM*
CN(C)c1ccc(C(CNS(=O)(=O)c2ccc(Cl)cc2)N2CCOCC2)cc1 (stereo not drawn) | -23%
CN(C)c1ccc(CN2CC[C@H](c3nc4cc(Cl)ccc4o3)C2)cc1 | i
CCN1CCSc2ccc(C(=O)NCc3ccc(OC)cc3)cc21 | -21%
CN(Cc1cccc2ccccc12)C1CCCc2ccccc21 (stereo not drawn) | 11µM*
SMILES | Pf Dd2 growth
O=C(CSc1nc2ccccc2n1Cc1ccccc1)NCc1ccccc1 | -26%
C#CCOc1ccc(-c2nnc(Nc3cccc(C)c3)c3ccccc23)cc1 | -4%
COCCN[C@@H]1C[C@@H]2c3[nH]c4ccccc4c3C[C@@H](C(=O)OC)N2[C@H](c2cccc(OC)c2)C1 | 5µM*
COCc1cc(C[C@@H]2C[C@H](NC3CCC3)C2(C)C)no1 | i
CCOC(=O)N1CCN(Cc2nc3cc(NC(=O)CC(C)C)ccc3n2C(C)C)CC1 | 11µM*
O=C(Cc1ccc(F)cc1)N1CCC2(CC1)NC(=O)N(c1ccc(F)cc1)N2 | -16%
Cc1nc(-c2c3n(c(=O)n(CC(=O)Nc4ccc(C)c(C)c4)c2=O)CCCCC3)no1 | 53%
Cc1ccc(S(=O)(=O)c2cn(CC(=O)Nc3cccc(Cl)c3)c3ccccc3c2=O)cc1 | i
CSc1nccc(-c2ccccc2CO)n1 | -11%
COc1cccc(C2NC(=O)c3n[nH]c(-c4cccs4)c32)c1 (stereo not drawn) | -14%
Cc1nc2ccccc2n1CCc1nc2c3ccccc3nc(SCC(=O)Nc3ccc(C(C)C)cc3)n2n1 | 8.9µM*
Cc1ccc(SC2CCN(Cc3nc(CCc4ccccc4)no3)CC2)cc1 | -16%
O=c1[nH]c(N2CCOCC2)nc2c1CCN(Cc1ccc(Cl)cc1)CC2 | -10%[5.79 µM]
CCC(=O)NCC1c2cc(OC)c(OC)cc2CCN1C(=O)Nc1ccccc1 (stereo not drawn) | -5%
Cc1noc(C2CC3(CCN(C(=O)Cn4c(=O)oc5ccccc54)CC3)CN2C)n1 (stereo not drawn) | -29%
O=C(NCc1cccs1)c1ccc2c(c1)n(Cc1cccc(F)c1)c(=O)c1ccnn12 | 5.6µM*
CN(C)[C@@H]1CN(Cc2cccc(C#N)c2)CC[C@@H]1CNC(=O)C1CC1 | i
Cc1noc(C)c1S(=O)(=O)N1CCC(N2CC(OCC3CC3)C23CCCCC3)CC1 (stereo not drawn) | -13%
O=C([C@@H]1C[C@H](F)CN1C(=O)c1ccccc1)N1CCOCC1 | 7%
Cc1nn(-c2ccc(C(C)(C)C)cc2)c(C)c1[C@@H]1C=C[C@@H](NC(=O)COCC(=O)O)C1 | 2%[44.1 µM]
Cc1ccc(CN2CC[C@H]3C(=O)NCCCCCCN(Cc4ccncc4)[C@@H]3C2)o1 | -13%
COC(=O)c1ccc(Cl)cc1NC(=O)N1CCC(CN2CCCC2)CC1 | -1%
CC(C(=O)NCC1CC1)N1C(=O)COc2ccc(C(=O)COc3cccc(Cl)c3)cc21 (stereo not drawn) | i
CN(C)CCC(=O)N1Cc2ccccc2CC2(CCCN2C)C1 (stereo not drawn) | 2%
CC(C)C(=O)N1CC(Oc2ccccc2-c2nc(C3CC3)no2)C1 | 7%
SMILES | Pf Dd2 growth
COCCOC1CCN(C(=O)c2cc(C)n(CCOC)c2C)CC1 | 34%
CN(Cc1ccc(F)cc1)C1CCc2ccccc21 (stereo not drawn) | -3%[44.1 µM]
CCOCCCNC(=O)c1c(OCC)cc(=O)n2c1CCCCC2 | 2%
CN(Cc1nccn1Cc1ccccc1)C(=O)CCc1ccc2c(c1)OCO2 | -10%
CCOc1ccc(-c2noc(CSc3nnc(Cc4ccccc4)n3-c3cccc(C)c3)n2)cc1 | 10µM*
CCC(=O)Nc1cccc(C(=O)N2CCN3C(=O)CN(C)C(=O)C3C2)c1 (stereo not drawn) | 1%
O=C(Nc1ccccc1Cl)N1CCC2(CC1)Oc1ccccc1C(=O)N2Cc1ccc(F)cc1 | 14µM*
NC1CC(c2nnc(COc3ccc4c(c3)CCNCC4)n2C2CC2)C1 (stereo not drawn) | 10µM*!
O=C(N[C@H]1C[C@H]2C(=O)NC[C@@H](CCC(=O)N3CCN(c4ccccc4)CC3)N2C1)c1ccco1 | -5%
COc1nc2nc(CCc3ccccc3)n(C)c2cc1Nc1ccncn1 | -12%[44.1 µM]
COc1ccccc1N1CCCc2ncc(C(=O)NCCc3ccccc3)cc21 | i
Cn1cc([C@@H](NC(=O)CCn2nnc3ccccc32)C2CC(O)C2)cn1 (stereo partly drawn) | -23%
Cc1cc(CNC(=O)Cn2nc(-c3ccccc3)n(-c3ccccc3)c2=O)on1 | 1%
CCOCC(=O)N1CCC2(CC1)CC(Cc1nc(-c3ccncc3)no1)CCO2 (stereo not drawn) | 4%
Cc1nn(-c2ccc(C(F)(F)F)cc2)c(C)c1[C@@H]1C=C[C@@H](NC(=O)CSCC(=O)O)C1 | i
COc1cccc(NC(=O)C2CCCN(Cc3cccnc3)CCC(=O)NCC2)c1 (stereo not drawn) | -20%
Cc1noc(-c2ccc(C(C)(C)C)cc2)c1C(=O)NCc1ccc(F)cc1F | -7%
Cc1cccc(OCCCn2c(CCNC(=O)C3CCCCC3)nc3ccccc32)c1 | 14µM*
